Source: PubChem BioAssay
Neddyl block: inhibitors of human cullin neddylation; hit rate 0.58% among 360,000; AID 651699; P61081+Q13564; TR-FRET cullin neddylation, biochemical; calls only at 25 µM; in the data active = inhibition above about 36%
Target sequence (P61081 whole entry, looked up): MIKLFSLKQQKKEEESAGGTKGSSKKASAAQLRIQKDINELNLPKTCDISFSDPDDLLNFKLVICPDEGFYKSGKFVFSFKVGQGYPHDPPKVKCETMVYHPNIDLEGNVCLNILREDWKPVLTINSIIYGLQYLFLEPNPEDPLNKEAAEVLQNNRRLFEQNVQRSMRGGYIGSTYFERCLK
Target sequence (Q13564 whole entry, looked up): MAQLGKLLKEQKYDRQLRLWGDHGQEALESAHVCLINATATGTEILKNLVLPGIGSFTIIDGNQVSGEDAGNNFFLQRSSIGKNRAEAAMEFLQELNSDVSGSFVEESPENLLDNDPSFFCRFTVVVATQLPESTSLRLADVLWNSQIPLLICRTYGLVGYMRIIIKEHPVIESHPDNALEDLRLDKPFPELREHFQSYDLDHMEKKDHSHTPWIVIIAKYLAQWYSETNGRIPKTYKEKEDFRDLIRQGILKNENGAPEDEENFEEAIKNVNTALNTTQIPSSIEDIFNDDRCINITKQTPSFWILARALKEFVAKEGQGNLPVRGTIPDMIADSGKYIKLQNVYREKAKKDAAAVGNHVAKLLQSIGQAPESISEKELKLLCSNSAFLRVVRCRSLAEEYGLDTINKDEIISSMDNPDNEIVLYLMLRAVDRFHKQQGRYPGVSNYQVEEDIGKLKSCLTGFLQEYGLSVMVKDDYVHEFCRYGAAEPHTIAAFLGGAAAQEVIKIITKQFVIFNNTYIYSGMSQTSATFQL
FAS TE block: inhibitors of human fatty acid synthase thioesterase domain | P49327 | recombinant FAS-TE, OMFH fluorogenic substrate, fluorescence endpoint | inhibition, % at 15 µM | hit rate 0.67% among 360,000;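 active = compounds whose normalised, plate-corrected inhibition of enzyme fluorescence in the single-dose primary screen is 50% or more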;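 also: 0% = DMSO with enzyme and 100% = substrate without enzyme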
PfG6PD inh: PfG6PD (Plasmodium falciparum) enzyme inhibition; PfGluPho enzyme, NADPH resazurin-diaphorase fluorescence; inhibition, % at 20 µM; hit rate 0.78% among 350,000; AID 504690;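 active = inhibition reaching at least a set limit at 20 µM in the primary screen, cut at about 59% in these data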;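 also: 0% = DMSO wells with substrate and 100% = DMSO wells lacking glucose-6-phosphate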
KLK7 zymogen act: activates the human kallikrein-7 zymogen; P49862; purified proKLK7, EDANS-DABCYL substrate fluorescence; 100% is mature enzyme control, 0% vehicle; activation, % at 7 µM; hit rate 0.9% among 370,000;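 active = activation above the mean of all tested compounds plus 3 SD, computed per campaign excluding outliers beyond control limits, cut at about 13% in these data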
proKLK7 act conf: confirmation of human kallikrein-7 zymogen activators. purified proKLK7, EDANS-DABCYL substrate fluorescence; scaled: vehicle 0, mature enzyme 100. AID 686949. shares compounds with KLK7 zymogen act. activation, % at 7 µM. hit rate 68% among 3,200;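 active = activation, as change over the incubation, above the mean of all tested compounds plus 3 SD, cut at about 13% in these data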
EDANS interfere: counter-screen for kallikrein-7 activators: EDANS-DABCYL optical interference; hit rate 80% among 3,200; EDANS-DABCYL substrate fluorescence interference, no enzyme, 4 h; solvent 0%, active enzyme control 100%; activation, % at 7 µM; shares compounds with KLK7 zymogen act;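 active = activation above the all-compound mean plus 3 SD, ignoring values outside control-based bounds, cut at about 4.8% in these data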;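 also: value is the 4 h activation minus the activation read at time zero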
EDANS interf: optically interferes with EDANS-DABCYL fluorescence, kallikrein-7 activator counter-screen | shares compounds with KLK7 zymogen act | EDANS-DABCYL peptide fluorescence interference, no enzyme | EC50, µM | hit rate 20% among 250 | AID 720493;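 active = compounds that raise the fluorescence signal in this interference counterscreen, with EC50 at or below 10 µM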;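 also: intact quenched peptide substrate alone read at 355 nm excitation and 520 nm emission; signal is fluorescence gain from T0 to T4 after four hours at room temperature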
The depositor's hits bear a star; i = inactive; nt = no result shown; + = active, no number. A selection: hits, their analogues and other compounds. The true share with any hit is near 2.7%.

SMILES	Neddyl block	FAS TE block	PfG6PD inh	KLK7 zymogen act	proKLK7 act conf	EDANS interfere	others
CC(=O)Nc1ccc2cc3ccc(NC(C)=O)cc3nc2c1	i	-12.6	23.9	17.3*	34.2*	44.2*
CCNC(=S)NNC(=O)CSc1nnc(-c2ccccc2)n1-c1ccc(Cl)cc1	nt	nt	nt	-0.2	nt	nt
CC1c2cc3c(cc2CCN1C(=O)c1ccc(Cl)cc1)OCCCO3 (stereo unspecified)	i	4.2	-4.3	0.7	nt	nt
Nc1cccc(-c2cccc3nncn23)c1	i	-1.8	nt	29.0*	-0.2	-0.1
COc1cccc(NC(=O)CN(C)C(=O)c2cc(-c3ccco3)nc3ccccc23)c1	nt	-1.1	3.3	-5.0	nt	nt
COc1ccc(C2C3=C(CC(C)(C)CC3=O)Nc3n[nH]c(C)c32)cc1 (stereo unspecified)	nt	-3.9	0.1	9.2	nt	nt
CC(C)=CCn1c2ccc(NC(=S)NC3CC3)cc2c(=O)n1C	nt	-6.5	nt	18.1*	13.8*	13.9*
CC(=O)c1ccc(N2CCN(c3ccc(C(N)=O)cc3[N+](=O)[O-])CC2)cc1	i	-7.4	8.2	-0.5	nt	nt
CCc1cc2c(CN3CCN(CC)CC3)cc(=O)oc2cc1O	nt	-12.8	-10.7	70.6*	73.2*	74.6*
CCOc1ccc(/C(O)=C2/C(=O)C(=O)N(c3ccccn3)C2c2ccc(F)cc2)c(C)c1 (stereo unspecified)	i	0.2	-14.4	14.3*	18.5*	19.6*
Cc1ccccc1NC(=O)OC1CCC12CCCCC2 (stereo unspecified)	nt	nt	nt	-0.7	nt	nt
Cc1ccc(S(=O)(=O)N(C)C)cc1-n1c(SCC(=O)N(C)C)nc2ccccc2c1=O	i	-3.4	-10.8	-0.4	nt	nt
COC(=O)c1cc(-c2cc(F)cc(OC)c2)c(=O)n2c1CCC2	nt	nt	nt	-0.3	nt	nt
CC(C)(C)CC(=O)Nc1cccc(-c2cn3cccnc3n2)c1	nt	-1.8	13.5	24.6*	15.7*	18.6*
CC(C)Nc1nc(-c2ccccc2CO)c2sccc2n1	nt	4.7	nt	22.1*	16.9*	10.9*	EDANS interf=>69.6
CCC1(O)C(=O)OCc2c1cc1n(c2=O)Cc2cc3c(N)cccc3nc2-1 (stereo unspecified)	i	-4.9	36.7	23.5*	64.3*	66.7*
O=C1CCN2C=Nc3cccc4ccc1c2c34	i	-203.1	47.2	55.5*	68.4*	65.7*
CC1=NCC(C)c2c1[nH]c1ccccc21 (stereo unspecified)	nt	-16.0	7.0	30.3*	19.8*	17.0*
CCOC(=O)NC(=O)CSc1nc(C)cc(C)c1C#N	i	0.2	10.5	98.9*	90.9*	98.6*
CCc1cc2c(=O)c(Oc3ccccc3F)c(C)oc2c(CN(C)C)c1O	nt	-11.3	-8.6	63.4*	72.1*	74.3*
CCN1CCSc2ccc(C(=O)NCc3cccc(F)c3)cc21	nt	14.1	13.2	15.7*	-56.0	-36.2
COc1cc2c(cc1OC)-c1cc(OCc3cccnc3)nc(=O)n1CC2	nt	-21.5	-13.4	61.0*	63.0*	65.3*
COCCn1c(-c2ccc(NC(C)=O)cc2)nc2c1c(=O)[nH]c(=O)n2CC(C)C	nt	-3.8	14.3	-0.7	nt	nt
CN(C)CCCNC(=O)c1cccc(-c2cnc3cccnn23)c1	nt	-5.7	nt	54.1*	59.8*	61.9*
CC(=O)c1cc2ccc(O)cc2oc1=O	nt	-6.4	-17.1	19.9*	27.0*	32.4*
SMILES	Neddyl block	FAS TE block	PfG6PD inh	KLK7 zymogen act	proKLK7 act conf	EDANS interfere	others
Nc1nc2c(-c3ccc(Br)cc3)nnn2c2ccccc12	i	-8.9	7.7	-1.1	nt	nt
CCOC1=C2CN(S(=O)(=O)c3ccc(C)cc3)[C@H](c3ccccc3)C[C@@H]2N(S(=O)(=O)c2ccc(C)cc2)[C@H](c2ccccc2)C1	i	21.6	nt	0.1	nt	nt
Cn1c(C(=O)N2CCOCC2)cc2c(=O)n3ccccc3nc21	nt	-2.8	-2.4	61.5*	72.8*	83.9*
O=c1[nH]c(NCCCO)nc2c1C1(CCCC1)Cc1ccccc1-2	nt	4.4	11.7	12.8*	-43.3	-53.0
Cc1ccccc1CN1CCCCC(NC(=O)c2ccc(F)cc2)C1=O (stereo unspecified)	nt	nt	nt	0.6	nt	nt
C[C@@H]1ON(C)[C@H]2C[C@H]3c4[nH]c5c(-c6ccc7c(c6)OCO7)cccc5c4CCN3C[C@@H]12	nt	nt	nt	0.7	nt	nt
CC(=O)Oc1ccc2c(C)cc(=O)[nH]c2c1	nt	-7.0	2.7	179.5*	343.2*	302.4*
